Source: PubChem BioAssay (NCI)
Values joined by “and” are separate entries in the source; they are usually repeats but may differ in a detail not shown here. Equal values may be shown once. This is part of a sample that, as a whole, favours compounds with a hit. Of some 83,000 tested, about 20% had one in any assay.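 How to read the values: 0–100, growth inhibition (40 = 60% inhibited); 0, no net growth; -100 to 0, cell death (-40 = 40% of starting cells died; -100 = all dead).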 Active and inactive are the calls of the source. The calls were made as follows: active = growth percent below 10; inactive = the rest.

The compounds below were run on HCT-116 colon (assay: NCI-60 one-dose screen, 48 h (100 = growth as untreated, 0 = no growth, -100 = all killed)). Settings: 10 µM unless noted.
NC(=O)c1ccc(-c2ccc3ncnc(N4CCc5cc(F)c(Cl)cc54)c3c2)cn1 was tested, and the growth was 63.6% (inactive). With COc1cc2cc(C(=O)N3C[C@@H](CCl)c4c3cc(OC(=O)N(CCC(=O)N3CCN(C)CC3)[C@H]3CCSSC3)c3ccccc43)[nH]c2c(OC)c1OC the growth was -41.4% (active). In the case of COc1ccc2[nH]c(=O)c(CSc3ccccc3Nc3nccc(-c4ccc5c(c4)OCO5)n3)cc2c1, the growth is reported as 70% (inactive).

What follows are compounds tested on HCC-2998 colon in the same assay as above. Settings: 10 µM unless noted.
For N#Cc1cc(-c2ccc3ncnc(N4CCc5cc(F)c(Cl)cc54)c3c2)cnc1N, the growth was 50.1% (inactive). With Cn1cc(Nc2ncnc(-c3ccc(N4CCCC4)c(C#N)c3)n2)cn1 the growth was 68.6% (inactive). In the case of CN(C)CCCc1ccc(Nc2cnn(C)c(=O)c2Cl)cc1, the growth is reported as 118% (inactive). For O=Cc1cncc(-c2ccc3ncnc(N4CCc5cc(F)c(Cl)cc54)c3c2)c1, the growth was 64% (inactive). N#CC1=C(c2cccs2)Nc2c(c(-c3ccccc3)nn2-c2ccccc2)C12C(=O)Nc1ccccc12 (centres undefined) was tested, and the growth was 38.1% (inactive). With O=C(CSc1nc2sc3c(c2c(=O)n1-c1ccc(Cl)cc1)CCCC3)NNC(=O)c1ccc(F)cc1 the growth was 113% (inactive). With COc1ccc(-c2cc(-c3cc(OC)c(OC)c(OC)c3)[nH]c(=O)c2C#N)cc1 the growth was 67.1% (inactive). For CC(=O)Nc1cccc(-n2c(COc3ccc(Br)cc3)nc3ccccc32)c1, the growth was 129% (inactive) and 112% (inactive). For Cc1cc(Cl)ccc1NC(=O)Nc1ccc(-c2ccc3c(c2)NC(=O)/C3=C\c2ccc[nH]2)cc1, the growth was 118% (inactive). With Nc1cc(-c2c[nH]c3ccc(Br)cc23)nc2cc(-c3c[nH]c4ccccc34)nn12 the growth was -78.2% (active). For CCc1ccc(SC2c3cc(OC)ccc3Oc3nc(N)c(C#N)c(N)c32)cc1 (centres undefined), the growth was -48.3% (active). COc1ccc(C(=O)NNC(=O)CSc2nc3sc4c(c3c(=O)n2-c2ccc(Cl)cc2)CCCC4)cc1 was tested, and the growth was 111% (inactive). For CNc1nc2ccccc2n2c(-c3ccc(O)c(O)c3)cnc12, the growth was 19.9% (inactive). In the case of CN(CCSSCCN1CCOCC1)C(=O)Oc1cc2c(c3ccccc13)[C@H](CCl)CN2C(=O)c1cc2cc(OCCCN3CCC3)ccc2[nH]1, the growth is reported as -64.7% (active). Cn1cc(-c2cc(N)n3nc(-c4c[nH]c5ccc(F)cc45)cc3n2)c2cccnc21 was tested, and the growth was -100% (active). For O=C(Cn1c(-c2ccccc2)nc2ccccc21)N=Nc1c(O)[nH]c2ccc(Br)cc12, the growth was 0.134% (active). O=C(NN1C(=O)/C(=C/C=C/c2ccc([N+](=O)[O-])o2)SC1=S)c1ccncc1 was tested, and the growth was -96.2% (active). With CCCCCCCCCc1ccc(C(=O)Nc2cc(C)ccc2C(=O)OC)cc1 the growth was 122% (inactive). In the case of COc1ccc(N=Nc2c(N)nn3c(-c4ccc([N+](=O)[O-])cc4)ccnc23)cc1, the growth is reported as 113% (inactive). In the case of COc1ccc2[nH]c(O)c(N=Nc3nc(-c4ccc(Cl)cc4)cs3)c2c1, the growth is reported as 1.1% (active). In the case of C[C@@H](Nc1c(C#N)cnc2ccc(-c3cnc4[nH]ncc4c3)cc12)c1ccccc1, the growth is reported as 33.3% (inactive). CS(=O)(=O)Nc1cccc(-n2c(COc3ccc(OC(F)(F)F)cc3)nc3ccccc32)c1 was tested, and the growth was 114% (inactive) and 113% (inactive). With Cc1cc(C(NC(=O)CCCCCNc2cccc3c2C(=O)N(C2CCC(=O)CC2=O)C3=O)c2cccc(N(C)C)c2)c(O)c2ncccc12 (centres undefined) the growth was 14.6% (inactive). In the case of COc1ccc(S(=O)(=O)Nc2ccc(-c3ccc4c(c3)NC(=O)/C4=C\c3ccc[nH]3)cc2)cc1OC, the growth is reported as 24.2% (inactive). For COc1ccc(-c2nc3ccccc3n2CC(=O)N=Nc2c(O)[nH]c3ccc(OC)cc23)cc1, the growth was 114% (inactive). Cc1ccc(C(C(=O)NC2CCCCC2)N(Cc2ccccc2Cl)C(=O)c2ccc(CN3CCOCC3)o2)o1 (centres undefined) was tested, and the growth was 94.7% (inactive). In the case of COc1ccc(N=Nc2c(N)nn3c(-c4ccc(OC)c(OC)c4)ccnc23)cc1, the growth is reported as -35.9% (active). Cc1ccc(Cl)cc1NC(=O)N/C(N)=N/c1nc2ccccc2s1 was tested, and the growth was -14.8% (active). With N#Cc1cc(-c2ccnc(Nc3ccc(N4CCN(C5COC5)CC4)cc3)n2)ccc1N1CCCC1 the growth was 75.4% (inactive). With COc1ccc(-c2nc3ccc(-c4nnc(SCC(=O)Nc5ccc(/C(C)=N\O)cc5)o4)cc3[nH]2)cc1 the growth was 126% (inactive). For O=C1/C(=C/c2cnc(-c3ccccc3)s2)SC(=S)N1Cc1ccc2c(c1)OCO2, the growth was 102% (inactive).
